Assay results published in PubChem BioAssay (Tox21).
Records with an inconclusive call do not appear. Activity calls are given as the source filed them. Unless noted, the call rests on the fitted dose curve; in most records, active means well fitted curve in the direction sought with a large enough effect in the repeat runs; inconclusive means weak or mixed curves; inactive means no such curve, though single readings can be large; an effect the other way counts as inactive or inconclusive.

Assays:
[1] = qHTS assay for small molecules that induce genotoxicity in human embryonic kidney cells expressing luciferase-tagged ATAD5 (AID 651632); further: nearly all actives have a fitted effect of over 15% in size
Procedure, shortened: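 Cells were seeded at 2,000 per well, dosed with compound, and incubated 16 hr at 37C in 5% CO2. Luciferase activity was then quantified after a 30 min room-temperature incubation with Amplite.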

[2] = qHTS assay for small molecule agonists of the p53 signaling pathway - cell viability (AID 651633; calls by dose curve;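 further: p53RE-bla HCT reporter cells with a stable beta-lactamase p53 reporter; series mostly up to about 83 µM; nearly all actives have a fitted effect of over 30% in size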)
Procedure, shortened: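 Viability counter-read: CellTiter-Glo luminescence (30 min, room temperature) in the same p53RE-bla plates. These plates had been exposed to compounds for 16 h at 37 C.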

[3] = qHTS assay for small molecules that induce genotoxicity in human embryonic kidney cells expressing luciferase-tagged ATAD5 - cell viability (AID 651634; calls by dose curve; further: nearly all actives have a fitted effect of over 25% in size)
Procedure, shortened: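 Cells (HEK293T, luciferase-tagged ATAD5) are seeded at 2,000 per well, dosed with compound or DMSO vehicle, and incubated 15.5 hr at 37C and 5% CO2. CellTiter-Fluor is added for 30 min before fluorescence is measured.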

[4] = qHTS assay for small molecule disruptors of the mitochondrial membrane potential - cell viability (AID 720634; calls by dose curve;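 further: human HepG2 liver cancer cells; series mostly up to about 83 µM; nearly all actives have a fitted effect of over 20% in size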)
Procedure, shortened: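 Cytotoxicity was measured by ATP quantitation in HepG2 wells that had first been treated with compound for 1 hr and stained with m-MPI dye; CellTiter-Glo incubation was 30 min at room temperature.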

[5] = qHTS assay to test for compound auto fluorescence at 590 nm (red) in HepG2 cells (AID 720674)
Procedure, shortened: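 1 hr compound incubation on HepG2 cells, 37 C, 5% CO2; plate read ex 540 nm / em 590 nm; intensities reported as Rose Bengal sodium equivalents.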

[6] = qHTS assay to test for compound auto fluorescence at 535 nm (green) in HepG2 cells (AID 720675)
[7] = qHTS assay to test for compound auto fluorescence at 460 nm (blue) in HEK293 cells (AID 720678)
Procedure, shortened: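 HEK293, 2,000 cells/well, 10% dialyzed FBS; attach 4-5 hr 37C; pin compound or DMSO; o/n 37C/5% CO2; fluorescence 405/460 nm; triamterene-equivalent units.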

[8] = qHTS assay to test for compound auto fluorescence at 590 nm (red) in HEK293 cells (AID 720679)
Procedure, shortened: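 Intensity at 540nm excitation and 590nm emission is reported as Rose Bengal sodium-equivalent autofluorescence. Measurements followed overnight exposure (37C, 5% CO2) of HEK293 cells, 2,000 per well, to 23 nL compound.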

[9] = qHTS assay to test for compound auto fluorescence at 535 nm (green) in HEK293 cells (AID 720680)
[10] = qHTS assay to test for compound auto fluorescence at 535 nm (green) in HEK293 cell free culture (AID 720682)
Procedure, shortened: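 Fluorescein serves as the green reference fluorophore; each compound's intrinsic emission at 535 nm (excitation 485 nm) is reported as an equivalent amount of that dye, measured in serum-containing DMEM without cells.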

[11] = qHTS assay to test for compound auto fluorescence at 590 nm (red) in HEK293 cell free culture (AID 720683)
Procedure, shortened: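 Red-channel autofluorescence of compounds in culture medium (DMEM, 10% FBS), no cells, measured at 540/590 nm. Rose Bengal sodium is the reference fluorophore for equivalence.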

[12] = qHTS assay to test for compound auto fluorescence at 590 nm (red) in HepG2 cell free culture (AID 720684)
Procedure, shortened: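 No cells present: MEM + 10% FBS only. Compound pinned in, red label read (540/590 nm). Activity = fluorescence equivalent to Rose Bengal sodium.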

[13] = qHTS assay to test for compound auto fluorescence at 460 nm (blue) in HepG2 cell free culture (AID 720685)
Procedure, shortened: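 Cell-free plates of MEM plus 10% FBS received 23 nL compound or DMSO vehicle; blue-channel (405/460 nm) intensity scored against triamterene as reference fluorophore.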

[14] = qHTS assay to test for compound auto fluorescence at 535 nm (green) in HepG2 cell free culture (AID 720686)
[15] = qHTS assay to test for compound auto fluorescence at 460 nm (blue) in HepG2 cells (AID 720687)
Procedure, shortened: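 Blue-channel autofluorescence (Ex/Em 405/460 nm, triamterene-equivalent) was measured after 1 hr compound exposure at 37 C, 5% CO2. Cells were HepG2, plated overnight at 37 C in MEM plus 10% FBS.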

[16] = target: Glucocorticoid receptor (Homo sapiens) (UniProt P04150); experiment: qHTS assay to identify small molecule agonists of the glucocorticoid receptor (GR) signaling pathway (AID 720691; active means well fitted activation curve with a large enough effect in the signal ratio in the repeat runs, not every such curve was filed as active; the % refers to the signal ratio)
Glucocorticoid receptor (Homo sapiens), sequence (P04150 whole entry, looked up): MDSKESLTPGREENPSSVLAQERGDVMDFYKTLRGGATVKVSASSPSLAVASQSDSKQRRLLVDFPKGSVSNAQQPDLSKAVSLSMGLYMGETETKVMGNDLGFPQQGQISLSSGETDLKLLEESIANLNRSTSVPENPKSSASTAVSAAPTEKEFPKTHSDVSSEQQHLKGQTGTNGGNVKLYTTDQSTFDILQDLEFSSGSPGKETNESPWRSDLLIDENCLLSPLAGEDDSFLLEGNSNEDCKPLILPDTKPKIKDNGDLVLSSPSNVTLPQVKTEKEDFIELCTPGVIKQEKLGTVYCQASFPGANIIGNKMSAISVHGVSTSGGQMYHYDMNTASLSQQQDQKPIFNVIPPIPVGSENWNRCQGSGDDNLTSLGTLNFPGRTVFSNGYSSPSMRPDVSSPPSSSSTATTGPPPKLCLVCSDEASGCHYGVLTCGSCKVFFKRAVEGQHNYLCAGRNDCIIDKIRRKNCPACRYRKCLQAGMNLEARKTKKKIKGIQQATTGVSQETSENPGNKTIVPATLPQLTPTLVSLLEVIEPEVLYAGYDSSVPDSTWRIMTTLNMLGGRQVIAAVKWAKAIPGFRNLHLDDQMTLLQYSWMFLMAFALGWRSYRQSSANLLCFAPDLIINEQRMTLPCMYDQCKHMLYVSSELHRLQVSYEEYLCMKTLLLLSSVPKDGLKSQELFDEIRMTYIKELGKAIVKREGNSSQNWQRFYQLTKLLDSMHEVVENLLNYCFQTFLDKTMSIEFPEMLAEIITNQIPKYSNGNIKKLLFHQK
Procedure, shortened: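 Steps: seed GR-bla HeLa cells, incubate 4 h at 37 C/5% CO2; pin-transfer DMSO-dissolved compounds; incubate 18 h at 37 C; add LiveBLAzer B/G FRET substrate; after 2 h at room temperature, measure fluorescence.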

[17] = qHTS assay to test for compound auto fluorescence at 460 nm (blue) in HEK293 cell free culture (AID 720681)
Procedure, shortened: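 Blue fluorescence (Ex 405/Em 460 nm, triamterene-equivalent) was read immediately after pin transfer of compound or DMSO into medium (DMEM, 10% FBS) without cells.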

[18] = target: Glucocorticoid receptor (Homo sapiens) (UniProt P04150); experiment: qHTS assay to identify small molecule antagonists of the glucocorticoid receptor (GR) signaling pathway (AID 720692; active means well fitted inhibition curve with a large enough effect in the signal ratio in the repeat runs, not every such curve was filed as active; the % refers to the signal ratio)
Procedure, shortened: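 Antagonism was scored as loss of dexamethasone-driven (5 nM final) reporter signal in HeLa cells bearing a glucocorticoid response element–beta-lactamase construct, after 18 h compound exposure at 37 C and 2 h FRET substrate loading.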

[19] = qHTS assay for small molecule agonists of the p53 signaling pathway (AID 651631; calls by dose curve; further: nearly all actives have a fitted effect of over 15% in size)
Procedure, shortened: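 Read-out is beta-lactamase FRET fluorescence measured 2 h after substrate addition at room temperature, in HCT-116 cells with a p53 response element-driven reporter exposed to compounds for 16 h at 37 °C.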

[20] = qHTS assay for small molecule disruptors of the mitochondrial membrane potential (AID 720635)
Procedure, shortened: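 Mitochondrial membrane potential tracked with Mito-MPS dye, red aggregates (ex 540/em 590 nm) against green monomers (ex 490/em 535 nm). Compound treatment 1 hr at 37C, dye 30 min in HepG2.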

Measured: Potency

Cc1ccc2cc(C)ccc2c1
not listed: [17] | [18] | [19] | [20]
inactive: all other assays above

CC[C@H](O)C(C[C@H](C)N(C)C)(c1ccccc1)c1ccccc1
not listed: [13] | [19] | [20]
inactive: all other assays above

O=C(O)CBr
not listed: [4] | [7] | [16] | [17] | [18] | [20]
inactive: all other assays above

C#CCOC(=O)/C=C(C)/C=C/CC(C)CCCC(C)C (configuration not stated)
not listed: [4] | [10] | [18] | [20]
inactive: all other assays above

[O-][Br+2]([O-])O
not listed: [3] | [10] | [12] | [13] | [18] | [20]
inactive: all other assays above

C#CC(C)(C)O
not listed: [10] | [12] | [16] | [18] | [19] | [20]
inactive: all other assays above

C=CCCC#N
not listed: [4] | [6] | [18] | [20]
inactive: all other assays above

COC(=O)c1ccc(CBr)cc1
not listed: [1] | [10] | [18]
inactive: all other assays above

CCCCCCCCBr
not listed: [4] | [6] | [13] | [20]
inactive: all other assays above

N#CC(Br)(Br)C(N)=O
not listed: [4] | [7] | [12] | [16] | [18] | [20]
inactive: all other assays above

N[C@@H](Cc1ccc(Oc2cc(I)c(O)c(I)c2)c(I)c1)C(=O)O
not listed: [7] | [16] | [18] | [19]
inactive: all other assays above

CCOP(=S)(OCC)Oc1ccc(Cl)cc1Cl
not listed: [4] | [7] | [18] | [20]
inactive: all other assays above

C[C@H](N)C(=O)c1ccccc1
not listed: [7] | [19]
inactive: all other assays above

CN1C(=O)COc2c(C(=O)NC3CN4CCC3CC4)cc(Cl)cc21 (configuration not stated)
not listed: [16] | [18] | [19] | [20]
inactive: all other assays above

C(COCC1CO1)OCC1CO1 (configuration not stated)
not listed: [13] | [18] | [19] | [20]
inactive: all other assays above

CCCN1CCC[C@@H]2Cc3nc(N)ncc3C[C@H]21
not listed: [16] | [18] | [19] | [20]
inactive: all other assays above
